Measured values as given in PubChem BioAssay (NCATS).
Several values for one entry are separate records, joined by “and”; a condition that tells them apart may be missing. Equal values may be shown once. Results filed as inconclusive are left out. Activity calls are given as the source filed them. Calls come from the whole dose curve; as a rule, active = well fitted cell-killing curve with a large enough effect; inconclusive = small, poorly fitted or top-dose-only effect, or effect the other way; inactive = no such curve, though single readings can be large or run the other way.
Potency is the fitted concentration of half-maximal effect.

Assay: Viability qHTS for spleen associated tyrosine kinase inhibitor (SYKi) drug resistant MV4-11 cells (AID 1963824); note: nearly all actives have a fitted effect of over 35% in size
Conditions: SYKi-resistant MV4-11 viability, CellTiter-Glo, 72 h; series mostly up to 45 µM
Summary of the method: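 CellTiter-Glo luminescence, read 10 min after reagent addition, reports viability after a 72 hr compound exposure. Cells are an MV4-11 line made resistant to SYK inhibition, seeded at 500 per well onto compound-containing plates.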
In the case of `O=C1Nc2nc(-c3c(O)cccc3OCC3CC3)cc([C@@H]3CCCNC3)c2CO1`, the Potency is reported as 4.11 µM (active) and 5.25 µM (active). In the case of `CO[C@@H]1[C@@H](OC)[C@H](C)[C@@](O)(CC(=O)O)O[C@H]1[C@H](C)[C@H]1O[C@@]2(CC[C@@](C)([C@H]3CC[C@@](C)([C@@H]4O[C@@H]([C@H]5O[C@](C)(O)[C@H](C)C[C@@H]5C)C[C@@H]4OC4C[C@H](OC)[C@@H](OC)[C@H](C)O4)O3)O2)C[C@H](O)[C@H]1C` (some centres undefined), the Potency is reported as 0.596 µM (active). For `COc1cc(C(=O)O)ccc1NC(=O)[C@@H]1N[C@@H](CC(C)(C)C)[C@](C#N)(c2ccc(Cl)cc2F)[C@H]1c1cccc(Cl)c1F`, the Potency was 5.25 µM (active). With `OCc1ccccc1O[C@@H]1O[C@H](CO)[C@@H](O)[C@H](O)[C@H]1O` the Potency was “inactive”. With `C[C@@H](O[C@H]1OCCN(Cc2n[nH]c(=O)[nH]2)[C@@H]1c1ccc(F)cc1)c1cc(C(F)(F)F)cc(C(F)(F)F)c1` the Potency was 16.6 µM (active). For `c1cc(-c2cnn3cc(-c4ccc(N5CCNCC5)cc4)cnc23)c2cccnc2c1`, the Potency was 0.92 µM (active). In the case of `CCC[C@H](N[C@H]1CCc2cc(F)cc(F)c2C1)C(=O)Nc1cn(C(C)(C)CNCC(C)(C)C)cn1`, the Potency is reported as 9.2 µM (active) and 6.61 µM (active). For `Cn1ncc(Cl)c1-c1cc(C(=O)N[C@H](CN)Cc2ccc(F)c(F)c2)sc1Cl`, the Potency was 11.6 µM (active) and 4.68 µM (active). In the case of `COc1ccccc1C(=O)Nc1cc2c(cc1N1CCCCC1)n(C)c(=O)n2C`, the Potency is reported as 14.8 µM (active).
